Test [1] deals with Thyrotropin receptor (Homo sapiens) (UniProt P16473). Description: qHTS assay to identify small molecule agonists of the thyroid stimulating hormone receptor (TSHR) signaling pathway (AID 1224843; calls by dose curve; also: % is scaled to controls: 0 for no effect and ±100 for the full control effect; nearly all actives have a fitted effect of over 45% in size). The procedure, abridged:
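Agonist-mode screen: TSHR HEK293 cells received test chemicals for half an hour at room temperature, then HTRF cAMP detection reagents for one hour prior to fluorescence measurement. Each chemical ran as a 15-concentration series, triplicated.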
On the technique in general: qHTS replaces the single test concentration by a dilution series.

A short description of test [2]: qHTS assay to identify small molecule agonists of the hypoxia (HIF-1) signaling pathway - cell viability counter screen (AID 1224844; calls by dose curve; also: % is scaled to controls: 0 for no effect and ±100 for the full control effect; nearly all actives have a fitted effect of over 50% in size). The procedure, abridged:
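HRE-bla ME-180; 0.5% dFBS; cpd 17 h, 37C, 5% CO2; CellTiter-Glo lum., 30 min RT, post-FRET read, same wells.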

A short description of test [3]: qHTS assay to identify small molecule agonists of H2AX (AID 1224845; active = well fitted activation curve with a large enough effect in the signal ratio in the repeat runs, not every such curve was filed as active; the % refers to the signal ratio; also: % is scaled to controls: 0 for no effect and ±100 for the full control effect). The procedure, abridged: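 Wild-type CHO-K1 cells, plated overnight, exposed 3hr at 37C to 15 concentrations (0.76% DMSO final). Lysed, then HTRF anti-pH2AX (S139) cryptate and anti-H2AX-d2 antibodies, 24 hr room temperature; 665/620 nm emission read.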
Test [4] can be described thus: qHTS assay to identify small molecule agonists of the hypoxia (HIF-1) signaling pathway (AID 1224846; active = well fitted activation curve with a large enough effect in the signal ratio in the repeat runs, not every such curve was filed as active; the % refers to the signal ratio; also: % is scaled to controls: 0 for no effect and ±100 for the full control effect). The essentials: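 Reporter induction in HRE-bla ME-180 cells is taken as agonism: cells sit 5 hrs after plating, receive compounds or DMSO only, incubate 17 hrs at 37C under 5% CO2, and are loaded with CCF4-AM for beta-lactamase FRET measurement.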
A short description of test [5]: qHTS assay to identify small molecule agonists of H2AX - cell viability counter screen (AID 1224847; calls by dose curve; also: nearly all actives have a fitted effect of over 30% in size; also: potency is read from the fitted curve at half-maximal effect; as to activity change, negative = cytotoxicity: top concentration of the series differs between compounds; % is scaled to controls: 0 for no effect and ±100 for the full control effect). The procedure, abridged:
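Compounds tested at 15 concentrations were incubated 3 hr at 37C with wild-type CHO-K1 cells; cellular ATP-based luminescence (CellTiter-Glo) indicated viability.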

Test [6] can be described thus: qHTS RealTime-Glo MT Cell Viability Assay in HepG2 cells - 24 hour (AID 1224867). Also: % is scaled to controls: 0 for no effect and ±100 for the full control effect; nearly all actives have a fitted effect of over 50% in size. The essentials:
(§1)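 Viability was tracked continuously by NanoLuc luminescence from prosubstrate reduced by living HepG2 cells, at successive time points over 40 h of compound exposure. Cells with reagent were preincubated 5 h at 37 °C before compound addition.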

Test [7] is described as follows: qHTS RealTime-Glo MT Cell Viability Assay in HEK293 cells - 32 hour (AID 1224868). Also: top concentration of the series differs between compounds; % is scaled to controls: 0 for no effect and ±100 for the full control effect; nearly all actives have a fitted effect of over 50% in size. The essentials: (§2)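 Viability tracked continuously by luminescence as live cells reduce a prosubstrate for NanoLuc; HEK293 cells preincubated 5 h, compound-treated at 37 C, and read at 0, 8, 16, 24, 32 and 40 h.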
Test [8] is described as follows: A CellTox Green Cytotoxicity Assay to monitor cytotoxicity in HEK293 cells - 0 hour (AID 1224869). Also: % is scaled to controls: 0 for no effect and ±100 for the full control effect; nearly all actives have a fitted effect of over 50% in size. The procedure, abridged: (§3)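 Tox21 screen in HEK293: membrane-impermeant cyanine dye fluoresces on binding dead-cell DNA; compound pinned 5 h post-seeding, plates held at 37 C, signal read repeatedly through 40 h.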
The nature of test [9]: qHTS RealTime-Glo MT Cell Viability Assay in HepG2 cells - 40 hour (AID 1224870). The essentials: (§4)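 HepG2 cells (600/well) mixed with RealTime-Glo MT reagent, settled 5 h at 37 C/5% CO2 before compound addition. Nonlytic NanoLuc luminescence from viable-cell prosubstrate reduction read repeatedly during 40 h treatment at 37 C.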
Test [10] in a line: A CellTox Green Cytotoxicity Assay to monitor cytotoxicity in HEK293 cells - 40 hour (AID 1224871). Also: % is scaled to controls: 0 for no effect and ±100 for the full control effect; nearly all actives have a fitted effect of over 45% in size. The procedure, abridged: as §3
Test [11] is described as follows: qHTS RealTime-Glo MT Cell Viability Assay in HEK293 cells - 16 hour (AID 1224872). The essentials:
as §2

Test [12] in a line: qHTS RealTime-Glo MT Cell Viability Assay in HepG2 cells - 8 hour (AID 1224873). Also: % is scaled to controls: 0 for no effect and ±100 for the full control effect; nearly all actives have a fitted effect of over 55% in size. The procedure, abridged: as §4
Test [13] can be described thus: qHTS RealTime-Glo MT Cell Viability Assay in HEK293 cells - 40 hour (AID 1224874). Particulars: RealTime-Glo luminescence; max response: stronger effect = lower value. The essentials:
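HEK293 + NanoLuc + prosubstrate, 600 cells/well; 5 h, 37 C/5% CO2; compound 23 nL in DMSO by pintool; 37 C; luminescence read at 0, 8, 16, 24, 32 and 40 h time points.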

Test [14] is described as follows: A CellTox Green Cytotoxicity Assay to monitor cytotoxicity in HEK293 cells - 24 hour (AID 1224875). Also: nearly all actives have a fitted effect of over 45% in size. Also: potency is read from the fitted curve at half-maximal effect. As to activity change: % is scaled to controls: 0 for no effect and ±100 for the full control effect. The essentials: as §3
A short description of test [15]: A CellTox Green Cytotoxicity Assay to monitor cytotoxicity in HepG2 cells - 16 hour (AID 1224876). Also: % is scaled to controls: 0 for no effect and ±100 for the full control effect; nearly all actives have a fitted effect of over 45% in size. The essentials:
(§5)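 Measurements at 0, 8, 16, 24, 32 and 40 h of treatment captured CellTox Green fluorescence in HepG2 cells that had been co-plated with reagent and preincubated 5 h at 37 C/5% CO2.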

Test [16] is described as follows: qHTS RealTime-Glo MT Cell Viability Assay in HepG2 cells - 32 hour (AID 1224877). Also: % is scaled to controls: 0 for no effect and ±100 for the full control effect; nearly all actives have a fitted effect of over 55% in size. The procedure, abridged: as §1
Test [17] can be described thus: A CellTox Green Cytotoxicity Assay to monitor cytotoxicity in HepG2 cells - 24 hour (AID 1224878). The essentials:
as §5

Test [18] in a line: A CellTox Green Cytotoxicity Assay to monitor cytotoxicity in HepG2 cells - 40 hour (AID 1224879). Also: % is scaled to controls: 0 for no effect and ±100 for the full control effect; nearly all actives have a fitted effect of over 40% in size. The essentials:
as §5

Test [19] can be described thus: qHTS assay to identify small molecule antagonists of the estrogen related receptor (ERR) signaling pathway from Tox21 library (AID 1224848). The procedure, abridged: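 Quantitative high-throughput format: ERR reporter cells (2,000/well) pre-incubated 6 h, treated 18 h at 37 C with compounds in DMSO alongside positive and negative controls, then read by ONE-Glo luminescence.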

A short description of test [20]: qHTS assay to identify small molecule agonists of the estrogen related receptor (ERR) signaling pathway from Tox21 library (AID 1224849; calls by dose curve; also: % is scaled to controls: 0 for no effect and ±100 for the full control effect; nearly all actives have a fitted effect of over 15% in size). Particulars: ERR reporter cell line, ONE-Glo luciferase, 18 h; at 92.4 µM (top of the series) unless noted. The procedure, abridged:
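Tox21 compounds tested for ERR agonism in an NTP reporter cell line: 18 h treatment at 37 C, then ONE-Glo luminescence.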

Unmarked numbers belong to inactive results. Results filed as inconclusive are left out. The source made the active and inactive calls. Unless noted, calls follow the shape of the dose curve; as a rule, active = well fitted curve in the direction sought with a large enough effect in the repeat runs; inconclusive = weak or mixed curves; inactive = no such curve, though single readings can be large; an effect the other way counts as inactive or inconclusive.

Thyrotropin receptor (Homo sapiens), sequence (P16473 whole entry, looked up): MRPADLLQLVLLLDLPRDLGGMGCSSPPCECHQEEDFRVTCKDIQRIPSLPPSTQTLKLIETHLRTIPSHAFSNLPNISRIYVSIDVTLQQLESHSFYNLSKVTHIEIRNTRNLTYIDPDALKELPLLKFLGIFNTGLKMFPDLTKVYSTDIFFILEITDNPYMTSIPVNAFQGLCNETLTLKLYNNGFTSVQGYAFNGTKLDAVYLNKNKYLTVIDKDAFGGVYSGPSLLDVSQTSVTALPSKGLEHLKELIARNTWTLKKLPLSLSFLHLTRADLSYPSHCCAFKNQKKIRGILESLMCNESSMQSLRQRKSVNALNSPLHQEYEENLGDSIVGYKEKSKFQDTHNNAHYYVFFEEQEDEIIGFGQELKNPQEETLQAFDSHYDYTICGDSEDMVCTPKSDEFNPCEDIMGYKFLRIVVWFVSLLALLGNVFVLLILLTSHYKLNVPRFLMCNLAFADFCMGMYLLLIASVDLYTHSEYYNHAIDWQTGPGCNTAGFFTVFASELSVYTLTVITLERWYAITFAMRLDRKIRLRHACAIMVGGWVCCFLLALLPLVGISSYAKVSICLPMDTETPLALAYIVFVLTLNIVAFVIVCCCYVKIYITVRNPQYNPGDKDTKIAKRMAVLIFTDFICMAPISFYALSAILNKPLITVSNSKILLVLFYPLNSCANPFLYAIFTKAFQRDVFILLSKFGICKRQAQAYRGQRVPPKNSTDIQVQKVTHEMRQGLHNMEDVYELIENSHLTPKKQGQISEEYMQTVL

As for `N#Cc1ccc(C(c2ccc(C#N)cc2)n2cncn2)cc1`, the Potency entry in [1], in test [2], in [3], in test [5], in [6] and in [7] was “inactive” in each case. In addition, the Potency entry in test [8], in [9], in test [10], in test [11], in test [14] and in test [15] was “inactive” each time. Moreover, the Potency entry in test [16], in [17] and in test [18] was “inactive” each time. Besides, the outcome in test [4] and in [12] was inactive. Besides, the max response in test [13] was -0.518%.

Regarding `CCC1(C)NC(=O)NC1=O` (stereo not given), the Potency result in test [1], in [2], in test [3], in test [5], in test [6] and in [7] was “inactive” throughout. The Potency result in test [8], in test [9], in test [10], in test [11], in test [14] and in test [16] was “inactive” throughout. Further, the call in test [4] and in [12] was inactive. Moreover, in [13], the max response was -2.11%.

With `CN1CCN(c2c(F)cc3c(=O)c(C(=O)O)cn(CCF)c3c2F)CC1`, the Potency result in [1], in [2], in test [3], in [5], in test [6] and in test [7] was “inactive” throughout. Further, the Potency result in test [8], in test [9], in [11], in test [15], in test [16] and in test [17] was “inactive” in each case. In addition, the Potency result in [18] was “inactive”. Also, in [4], the result was inactive. For the same compound, in [13], the max response was 10.4%. The Potency in test [14] is 5.35 µM (active).

In the case of `C=C(C)C(=O)OCCOP(=O)(O)O`, the Potency result in test [1], in test [2], in [3], in [5], in [6] and in test [7] was “inactive” throughout. Moreover, the Potency entry in test [8], in test [9], in [10], in test [11], in [14] and in test [15] was “inactive” in each case. The Potency entry in test [16], in test [17] and in test [18] was “inactive” in each case. The call in test [4] and in test [12] was inactive. Further, in test [13], the max response was 13.8%.

On to `CN(C)Cc1ccccc1`, for which the Potency entry in test [1], in test [2], in test [3], in test [5], in test [6] and in test [7] was “inactive” in each case. Moreover, the Potency result in test [8], in [9], in test [10], in [11], in test [14] and in test [15] was “inactive” in each case. Also, the Potency result in test [16], in [17] and in test [18] was “inactive” each time. The call in test [4] and in [12] was inactive. The max response in test [13] was 7.47%.

With `CCOc1ccccc1N`, the Potency entry in [1], in [2], in test [3], in test [6], in test [8] and in test [9] was “inactive” throughout. For the same compound, the Potency entry in [11], in [14], in [15], in test [16], in test [17] and in test [18] was “inactive” in each case. Further, the call in test [4] and in test [12] was inactive. Further, the figures for the Potency in test [5] and in test [19] were 44.7 µM (active) and 12.1 µM (active), respectively. The activity change, positive = activation in [20] was -59%.

Regarding `C[C@@H]1CN(c2c(F)c(N)c3c(=O)c(C(=O)O)cn(C4CC4)c3c2F)C[C@H](C)N1`, the activation in test [1] was 4.51% [at 19 µM]; in [4] it was 0.203% [at 15.8 µM]. The activity change, negative = cytotoxicity in test [2] was -0.675% [at 15.8 µM]; in test [5], 2.57% [at 31.6 µM]; in [6], 2.81% [at 15.8 µM]; in test [11], -1.59% [at 15.8 µM]. In addition, the activation (H2AX phosphorylation) in [3] was 0.193% [at 31.6 µM]. Besides, the figures for the activity change, negative = cytotoxic in [7], in test [9] and in test [16] were -1.37% [at 15.8 µM], -0.442% [at 15.8 µM] and 1.06% [at 15.8 µM], respectively. In addition, the cytotoxicity in [8] is 8.42% [at 15.8 µM]; in [17], -3.54% [at 15.8 µM]. Further, the cytotoxicity increase in [10] was 6.32% [at 15.8 µM]; in test [15] it was -2.88% [at 15.8 µM]; in [18], -1.78% [at 15.8 µM]. For the same compound, in test [12], the viability change, negative = cytotoxic is 0.974% [at 15.8 µM]. Besides, the max response in test [13] is -0.345%. Besides, the activity change in test [14] is 0.48% [at 15.8 µM, stronger effect = higher value].
